Rtt109 Vps75: inhibitors of Candida albicans Rtt109/Vps75 histone acetyltransferase | inhibition, % at 34.9 µM | AID 540336 | purified Rtt109/Vps75, ThioGlo CoA-SH fluorescence, 4 h | 330,000 compounds, 0.16% hits | Q5AAJ8;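 active = inhibition of at least 50% in every replicate; inconclusive = best replicate reaches 50% inhibition but some replicates fall short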
ERp5 inh: blocks human ERp5 reductase activity on insulin; Q15084; ERp5 insulin aggregation, absorbance 650 nm, 90 min; inhibition, % at 9.99 µM; 350,000 compounds, 0.05% hits; AID 651711;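 active = mean replicate inhibition above about 25%, with every replicate also reaching it, limit read from the data, passing the limit was not always enough; inconclusive = only one of those two criteria met; inactive = neither criterion met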
Target sequence (Q15084 whole entry, looked up): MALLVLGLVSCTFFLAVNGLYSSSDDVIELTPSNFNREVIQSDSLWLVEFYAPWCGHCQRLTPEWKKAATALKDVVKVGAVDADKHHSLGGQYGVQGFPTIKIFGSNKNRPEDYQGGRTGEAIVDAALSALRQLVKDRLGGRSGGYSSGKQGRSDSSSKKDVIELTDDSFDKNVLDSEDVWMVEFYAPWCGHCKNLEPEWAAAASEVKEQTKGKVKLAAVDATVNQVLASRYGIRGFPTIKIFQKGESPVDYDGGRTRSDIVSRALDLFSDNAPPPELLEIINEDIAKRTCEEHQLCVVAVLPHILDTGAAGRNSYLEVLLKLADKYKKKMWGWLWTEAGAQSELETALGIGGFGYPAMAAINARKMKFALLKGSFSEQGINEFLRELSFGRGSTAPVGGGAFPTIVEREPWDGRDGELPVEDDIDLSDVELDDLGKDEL
PDI inh: inhibitors of human protein disulfide isomerase. AID 588391. 350,000 compounds, 0.052% hits. inhibition, % at 10 µM. PDI insulin aggregation turbidity, A650, 90 min;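 active = mean inhibition across replicates of 30% or more, whatever share of single replicates reach that level; inconclusive = mean inhibition below 30% while every single replicate reaches 30%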
DENV2 CPE rescue: protects cells from dengue virus 2 cytopathic effect; DENV2-infected cells, cytopathic effect rescue, plate reader; CPE inhibition, % at 9.99 µM; 350,000 compounds, 1.7% hits; AID 651640; in the data active = CPE inhibition above about 20%, passing the limit was not always enough; inconclusive = no clear call, values can overlap the other calls; tested in BHK-21 cells;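 also: 0% = median of neutral control wells and 100% = median of positive control wells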
SIRT5 inh: sirtuin-5 (human) deacylase inhibition. Q9NXA8. Purified SirT5, succinyl-peptide AMC, trypsin-coupled fluorescence. inhibition, % at 15 µM. 330,000 compounds, 1.1% hits; in the data active = inhibition above about 15%; inconclusive = no clear call, values can overlap the other calls
* hit, by the source's call; ? = inconclusive; . = not tested or not shown. Compounds with a hit are over-represented: about 2.3% of the library has one in this group of screens.

SMILES | Rtt109 Vps75 | ERp5 inh | PDI inh | DENV2 CPE rescue | SIRT5 inh
O=C(CCNC(=O)OCC1c2ccccc2-c2ccccc21)NOCc1ccccc1 | -4 | -5 | -6 | 29* | -3
COC(=O)C[C@@H]1CC[C@H]2[C@@H](COC[C@@H](O)CN2CCC(F)(F)F)O1 | . | . | . | 5 | .
O=C(C[C@H]1C[C@H]2c3cc(NS(=O)(=O)c4ccccc4)ccc3O[C@H]2[C@H](CO)O1)NC1CCCC1 | . | -5 | . | 6 | -4
C[C@@H]1CN([C@H](C)CO)S(=O)(=O)c2ccc(C#CCN(C)C)cc2O[C@H]1CN(C)Cc1cccnc1 | . | -4 | . | -8 | -2
C[C@@H]1CN([C@H](C)CO)C(=O)c2cc(Br)cnc2O[C@H]1CN(C)S(=O)(=O)c1ccc(F)cc1 | . | -3 | . | -1 | -1
CN1CCN(CC(O)COc2ccc(S(=O)(=O)N3CCOCC3)cc2)CC1 (configuration not stated) | -2 | -4 | -2 | 46* | -4
O=C(O)/C=C/C(=O)c1ccc2c(c1)CCc1ccccc1-2 | 144* | 13 | 22 | 29* | 5
O=C(O)C1Nc2c(Cl)cc(Cl)c(Cl)c2C2C=CCC12 (configuration not stated) | -1 | -3 | -1 | 5 | 22*
O=C1NC(Cc2ccc(O)cc2)c2nc3cc(F)c(F)cc3c(=O)n2-c2cc3ccccc3cc21 (configuration not stated) | . | -2 | -1 | 1 | .
CC(=O)c1ccc(C(=O)Nc2ccc3c(c2)C(=O)NC3=O)cc1 | -24 | 6 | -14 | -6 | -3
Cc1ccccc1OCC(=O)NCC(=O)OCC(=O)c1ccc([N+](=O)[O-])cc1 | 130* | 2 | 0 | 3 | -2
Cc1cccc(C(=O)N2CCC(=O)N([C@H](COCc3ccc(Cl)cc3)Cc3ccccc3)CC2)c1 | . | 3 | . | 125* | 6
Cc1nc(NC(=O)C2CC2)sc1C | 5 | 1 | -4 | -8 | 22*
COc1ccccc1-c1ccc2c(c1)O[C@@H](CN(C)S(=O)(=O)c1ccc(C)cc1)[C@H](C)CN([C@@H](C)CO)S2(=O)=O | . | 13 | . | -2 | -3
N#C[C@H]1[C@H](c2ccc(-c3ccccc3)cc2)[C@H](CO)N1C(=O)Cc1ccccc1 | . | 0 | . | ? | 15*
CCc1nnc(NC(=O)CSc2nnc(CNc3cccc(Cl)c3)n2CC)s1 | -1 | 1 | -4 | 2 | -1
CCc1cc2c(=O)c(-c3cnn(-c4ccccc4)c3)c(C)oc2cc1OCC(=O)Nc1cccc(C)c1 | -2 | -2 | 0 | -2 | 27*
C[C@@H]1CN([C@@H](C)CO)C(=O)c2cc(NC(=O)CCN3CCOCC3)ccc2O[C@@H]1CN(C)S(=O)(=O)c1ccc(F)cc1 | . | 0 | . | 4 | -2
C[C@H]1CN([C@@H](C)CO)C(=O)c2c(c3ccccc3n2C)-c2ccccc2CO[C@@H]1CN(C)Cc1ccc(Oc2ccccc2)cc1 | . | -2 | . | -8 | 1
COc1cccc(NC(=O)C[C@@H]2CC[C@@H]3[C@@H](COc4ccc(NC(=O)C5CCCC5)cc4C(=O)N3C)O2)c1 | . | 4 | . | 3 | -15
COc1ccc(C#Cc2ccc3c(c2)[C@@H]2[C@@H](CCN2C(=O)C2CCC2)[C@H](CO)N3)cc1 | . | -1 | . | -7 | 17*
O=C(C1CCCCC1)N1C[C@@H]2[C@H](c3ccccc31)[C@@H](CO)N2Cc1ccccc1Cl | . | -3 | . | 2 | 9
COc1ccc2c3c(n(C)c2c1)[C@@H](CO)N(C(=O)CC1CC1)CC31CCN(C(=O)C2CCCC2)CC1 | . | -4 | . | -3 | 2
O=S(=O)(c1ccc2c(c1)OCCO2)N1CCCN(S(=O)(=O)c2c(F)cccc2F)CC1 | -21 | -2 | 1 | 90* | 0
O=S(=O)(c1cccs1)N1CCCCN2[C@@H](CO)[C@H](c3ccc(Br)cc3)[C@@H]2C1 | . | 1 | . | 33* | -1
SMILES | Rtt109 Vps75 | ERp5 inh | PDI inh | DENV2 CPE rescue | SIRT5 inh
Cc1ccc(S(=O)(=O)N(C)C[C@@H]2Oc3ccc(NC(=O)c4ccncc4)cc3CC(=O)N([C@@H](C)CO)C[C@@H]2C)cc1 | . | 6 | . | 57* | -2
Cc1ccc(S(=O)(=O)N2C[C@@H]3N[C@H](C2)[C@@H]3c2ccc(-c3cccc(C)c3)cc2)cc1 | . | . | . | -5 | .
C[C@@H]1CN([C@H](C)CO)S(=O)(=O)c2ccc(C#C[C@@H](C)O)cc2O[C@H]1CN(C)Cc1ccccc1 | . | -1 | . | 0 | 2
O=C(C[C@@H]1C=C[C@@H](NC(=O)Cc2ccccn2)[C@H](CO)O1)NCCCN1CCOCC1 | . | -1 | . | 38* | 4
COc1ccc(CN(C)C[C@H]2OCCCC[C@@H](C)Oc3ccc(NC(=O)NC(C)C)cc3C(=O)N([C@H](C)CO)C[C@H]2C)cc1 | . | 2 | . | 86* | 1
CCCOP(=O)(c1ccc(N(C)C)cc1)C(Nc1ccccc1)c1ccc(N(C)C)cc1 (configuration not stated) | -6 | 3 | 3 | 11 | 29*
C[C@@H]1CCCCO[C@@H](CN(C)C(=O)Nc2ccc(C(F)(F)F)cc2)[C@H](C)CN([C@@H](C)CO)C(=O)c2cc(NS(=O)(=O)c3ccc(F)cc3)ccc2O1 | . | 0 | . | 61* | 6
Cc1ccccc1OCC(O)CN1CCN(CC(O)COc2ccccc2C)CC1 (configuration not stated) | 4 | 4 | -2 | 1 | 30*
Cc1ccc(S(=O)(=O)Nc2ccc3c(c2)CC(=O)N([C@@H](C)CO)C[C@H](C)[C@@H](CN(C)S(=O)(=O)c2ccc(Cl)cc2)O3)cc1 | . | . | . | 1 | .
O=C1N=c2ccccc2=C1c1sc(=S)n(-c2ccc(O)cc2)c1O | 8 | 4 | 10 | -6 | -9
CC(C)(C)n1nnnc1C(c1cc2ccccc2o1)N1CCOCC1 (configuration not stated) | . | 8 | . | 107* | 2
Cc1cccc(S(=O)(=O)N(C)C[C@H]2OCc3ccccc3-c3c(n(C)c4ccccc34)C(=O)N([C@H](C)CO)C[C@H]2C)c1 | . | -4 | . | 8 | 18*
CC(C)C#Cc1cnc2c(c1)C(=O)N([C@@H](C)CO)C[C@@H](C)[C@H](CN(C)Cc1ccccn1)O2 | . | -1 | . | -3 | 21*
C/C=C/c1ccc([C@@H]2[C@H](CO)N(Cc3cncnc3)C23CN(C(=O)CC)C3)cc1 | . | 1 | . | -6 | -1
CCN(CC)c1ccc(C(=S)N2CCN(c3ccccc3)CC2)cc1 | 53* | . | 15 | . | .
C[C@H](CO)N1C[C@H](C)[C@H](CN(C)C(=O)c2ccncc2)Oc2ncc(C#CC3CCCC3)cc2C1=O | . | 1 | . | 19 | -2
O=C(C[C@H]1C[C@@H]2c3cc(NC(=O)c4cccnc4)ccc3O[C@@H]2[C@@H](CO)O1)NC1CCCC1 | . | 2 | . | -8 | 1
O=S(=O)(N[C@H]1CC[C@@H](CCn2cc(-c3cccc(F)c3)nn2)O[C@H]1CO)c1ccc(F)cc1 | . | -3 | . | 8 | 1
CCCn1c(CN2CCN(C(=O)OCC)CC2)nc2cc(NC(C)=O)ccc21 | 3 | 2 | 5 | 8 | 17*
C[C@H](O)C#Cc1ccc2c(c1)O[C@H](CN(C)Cc1ccc(-c3ccccc3)cc1)[C@@H](C)CN([C@@H](C)CO)S2(=O)=O | . | 4 | . | 14 | 30*
